Source: article PMC4336329 (PLoS ONE, 2015)
The whole screen tested about 310,000 compounds, of which about 14,000 (4.5%) showed an effect of 50% or more. Effects have a minus sign here. The entries come from a sample that favours strong results as a whole.
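Note: peak tail current of the secondary pulse compared with the same well before compound.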

Each compound was assayed against human ether-à-go-go-related gene (hERG) potassium channel (human, UniProt Q12809) (assay: primary screen, population patch clamp on CHO cells stably expressing hERG; higher = less effect of the substance).
human ether-à-go-go-related gene (hERG) potassium channel, sequence (Q12809 whole entry, looked up): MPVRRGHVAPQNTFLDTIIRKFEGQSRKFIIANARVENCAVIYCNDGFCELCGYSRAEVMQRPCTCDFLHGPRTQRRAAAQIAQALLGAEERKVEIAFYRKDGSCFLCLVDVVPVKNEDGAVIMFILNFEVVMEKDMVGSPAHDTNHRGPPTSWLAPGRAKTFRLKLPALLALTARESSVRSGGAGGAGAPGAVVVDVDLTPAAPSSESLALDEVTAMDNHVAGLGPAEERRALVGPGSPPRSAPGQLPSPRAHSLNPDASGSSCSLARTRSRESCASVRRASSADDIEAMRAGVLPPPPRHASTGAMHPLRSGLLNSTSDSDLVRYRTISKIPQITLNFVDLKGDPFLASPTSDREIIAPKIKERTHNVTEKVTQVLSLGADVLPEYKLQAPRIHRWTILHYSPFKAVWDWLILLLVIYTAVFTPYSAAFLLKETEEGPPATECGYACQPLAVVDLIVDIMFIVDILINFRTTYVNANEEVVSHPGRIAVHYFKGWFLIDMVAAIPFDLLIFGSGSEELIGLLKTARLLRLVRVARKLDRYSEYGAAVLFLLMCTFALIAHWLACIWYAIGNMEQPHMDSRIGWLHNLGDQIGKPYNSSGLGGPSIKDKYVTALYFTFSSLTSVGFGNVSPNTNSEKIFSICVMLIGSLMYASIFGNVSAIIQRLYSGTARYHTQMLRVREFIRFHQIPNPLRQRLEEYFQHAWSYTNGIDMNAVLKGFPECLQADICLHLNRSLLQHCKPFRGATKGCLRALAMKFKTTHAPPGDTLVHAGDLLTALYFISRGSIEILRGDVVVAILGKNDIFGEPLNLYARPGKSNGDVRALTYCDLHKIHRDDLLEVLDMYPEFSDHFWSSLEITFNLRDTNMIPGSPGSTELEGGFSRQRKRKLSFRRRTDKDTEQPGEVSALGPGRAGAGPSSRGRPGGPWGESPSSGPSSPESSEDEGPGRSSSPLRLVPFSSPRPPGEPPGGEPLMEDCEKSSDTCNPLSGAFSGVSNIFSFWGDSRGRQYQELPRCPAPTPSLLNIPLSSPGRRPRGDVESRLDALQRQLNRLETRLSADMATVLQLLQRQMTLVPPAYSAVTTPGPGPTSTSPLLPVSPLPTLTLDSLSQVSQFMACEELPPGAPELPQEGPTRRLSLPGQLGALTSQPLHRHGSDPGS
`Cc1ccc(C(=O)Nc2cccc(O)c2)cc1S(=O)(=O)N1CCCCCC1` was tested, and the “hERG current change (%, negative = inhibition) at 10uM” value was 11.2%. For `O=c1[nH]c2ccc(S(=O)(=O)N3CCN(C4CCCCC4)CC3)cc2[nH]c1=O`, the “hERG current change (%, negative = inhibition) at 10uM” value was 0.776%. With `CCC(=O)/C=C1\Sc2ccc(OC)cc2N1CCO` the “hERG current change (%, negative = inhibition) at 10uM” value was -0.298%. In the case of `c1ccc2c(c1)CCCN2Cc1nnnn1CC1CCCO1` (stereo not drawn), the “hERG current change (%, negative = inhibition) at 10uM” value is reported as 7.06%. For `O=C(CCCn1c(=O)oc2ccccc21)N1CCN(c2ccccn2)CC1`, the “hERG current change (%, negative = inhibition) at 10uM” value was -47.6%. With `O=C(Nc1cccnc1Cl)c1cc([N+](=O)[O-])ccc1Cl` the “hERG current change (%, negative = inhibition) at 10uM” value was 9.09%. For `CCOCCCNC(=O)C(c1ccc(OC)cc1)N(Cc1ccc2c(c1)OCO2)C(=O)c1cnccn1` (stereo not drawn), the “hERG current change (%, negative = inhibition) at 10uM” value was 8.96%. In the case of `COc1ccc(/C=N/NC(=O)c2cc(-c3ccccc3OC(C)C)nc3ccccc23)cc1CN1CCOCC1`, the “hERG current change (%, negative = inhibition) at 10uM” value is reported as -4.54%. For `CCOC(=O)N1CCN(C(=O)C2CCN(C(=O)c3ccc([N+](=O)[O-])cc3)CC2)CC1`, the “hERG current change (%, negative = inhibition) at 10uM” value was -72%. For `CCOC(=O)C1CCN(C(=O)CN(c2cccc(C(F)(F)F)c2)S(C)(=O)=O)CC1`, the “hERG current change (%, negative = inhibition) at 10uM” value was -25.9%. With `COc1ccccc1NC(=O)N1CCCC1C(=O)NCc1cccs1` (stereo not drawn) the “hERG current change (%, negative = inhibition) at 10uM” value was 0.509%. With `Cc1ccc(S(=O)(=O)N2CCOC23CCN(C(=O)c2ccc(Cl)cc2Cl)CC3)cc1` the “hERG current change (%, negative = inhibition) at 10uM” value was -48.1%. `CC(C)(C)NC(=O)/C(=C\c1ccccc1F)NC(=O)c1ccc([N+](=O)[O-])cc1` was tested, and the “hERG current change (%, negative = inhibition) at 10uM” value was -35.3%. For `O=C(NCc1ccccn1)c1ccccc1OCc1ccc(F)cc1`, the “hERG current change (%, negative = inhibition) at 10uM” value was -56.9%. For `CC(C)C[C@H](NC(=O)C1CC(=O)N(c2ccc3c(c2)OCO3)C1)C(=O)NC1CCCCC1` (stereo partly drawn), the “hERG current change (%, negative = inhibition) at 10uM” value was 22.4%. `O=C(CSc1nc2nccnc2c(=O)n1Cc1cccs1)Nc1ccccc1` was tested, and the “hERG current change (%, negative = inhibition) at 10uM” value was -74.9%. For `COc1ccc(OCc2cc(C(=O)NC(C)Cc3cnccn3)no2)c(Cl)c1` (stereo not drawn), the “hERG current change (%, negative = inhibition) at 10uM” value was -4.5%. With `O=C(c1cc([N+](=O)[O-])ccc1N1CCOCC1)N1CCN(c2ccc([N+](=O)[O-])cc2)CC1` the “hERG current change (%, negative = inhibition) at 10uM” value was -79.8%. In the case of `O=C(c1cc2ccccc2o1)N1CCN(Cc2ccc3c(c2)OCO3)CC1`, the “hERG current change (%, negative = inhibition) at 10uM” value is reported as -22.1%. For `Cc1cccc(N2CCN(CC(=O)N(C3CCCC3)C3CCS(=O)(=O)C3)CC2)c1C` (stereo not drawn), the “hERG current change (%, negative = inhibition) at 10uM” value was -13.3%. In the case of `Cc1ccn2c(CNCC3OCCc4ccccc43)c(C(=O)N3CCCCCC3)nc2c1` (stereo not drawn), the “hERG current change (%, negative = inhibition) at 10uM” value is reported as -62.9%. `Cc1cc(C)n2cc(CSc3ccccn3)nc2n1` was tested, and the “hERG current change (%, negative = inhibition) at 10uM” value was 13.6%. For `Cc1cc(C)nc(SCc2cn3c(C)cccc3n2)n1`, the “hERG current change (%, negative = inhibition) at 10uM” value was 6.36%. In the case of `COCc1cc(C)nc(SCC(=O)Nc2cccc(C)c2)c1C#N`, the “hERG current change (%, negative = inhibition) at 10uM” value is reported as 14.2%. In the case of `COc1ccc(CNC(=O)c2cc(-c3ccc(OC)c(OC)c3)on2)cc1`, the “hERG current change (%, negative = inhibition) at 10uM” value is reported as 6.84%. With `CC(C)c1ccc(OCC(O)CN2CCN(c3ccccc3)CC2)cc1.Cl` (stereo not drawn) the “hERG current change (%, negative = inhibition) at 10uM” value was -47.3%. With `CN(Cc1nc2ccccc2[nH]1)C(=O)C1CCC(=O)N(CCc2cccc(F)c2)C1` (stereo not drawn) the “hERG current change (%, negative = inhibition) at 10uM” value was 4.23%. With `CCn1cc2nc(SCC(=O)Nc3ccccc3F)n(Cc3ccccc3)c(=O)c2n1` the “hERG current change (%, negative = inhibition) at 10uM” value was -70.6%. `Cc1ccc(NC(=O)Cn2nc(C)c3ccccc3c2=O)c(C)c1` was tested, and the “hERG current change (%, negative = inhibition) at 10uM” value was 10.2%. For `Cc1ccc(N(C(=O)c2csnn2)C(C(=O)NC2CCCCC2)c2ccncc2)cc1` (stereo not drawn), the “hERG current change (%, negative = inhibition) at 10uM” value was -1.71%. In the case of `CC1CN(CCCOc2ccccc2-c2ccccc2)CC(C)O1.O=C(O)C(=O)O` (stereo not drawn), the “hERG current change (%, negative = inhibition) at 10uM” value is reported as -47.2%. For `CCOC(=O)c1oc2ccccc2c1NC(=O)c1ccc(Cl)s1`, the “hERG current change (%, negative = inhibition) at 10uM” value was 11.7%. With `O=C(c1ccc(F)cc1)N1CCN(S(=O)(=O)c2ccc(Br)cc2)CC1` the “hERG current change (%, negative = inhibition) at 10uM” value was -5.63%. In the case of `NNC(=O)CSCc1ccc(Cl)cc1Cl`, the “hERG current change (%, negative = inhibition) at 10uM” value is reported as -2%. For `CCC(C)c1ccc(S(=O)(=O)N2CCN(C(C)CC(=O)O)CC2)cc1` (stereo not drawn), the “hERG current change (%, negative = inhibition) at 10uM” value was 3.41%. In the case of `Cc1cc(C)c(C(=O)/C=C/c2ccc(C(C)C)cc2)c(=O)[nH]1`, the “hERG current change (%, negative = inhibition) at 10uM” value is reported as 10%. `COc1ccc(C(=O)Nc2ccc(C(=O)N3CCCC3)cc2)cc1[N+](=O)[O-]` was tested, and the “hERG current change (%, negative = inhibition) at 10uM” value was -33.2%. `O=c1[nH]c(=S)n(Cc2ccc(F)cc2)c(O)c1C=NCC1CCCO1` (stereo not drawn) was tested, and the “hERG current change (%, negative = inhibition) at 10uM” value was -61.9%. In the case of `COc1ccc(OC)c(S(=O)(=O)n2cnc3ccccc32)c1`, the “hERG current change (%, negative = inhibition) at 10uM” value is reported as -5.26%. In the case of `O=C1N=C(N2CCN(Cc3ccccc3)CC2)S/C1=C/c1cccs1`, the “hERG current change (%, negative = inhibition) at 10uM” value is reported as -41.1%. `CN(C1CCCC1)C1CCN(C(=S)Nc2cc(F)cc(F)c2)CC1` was tested, and the “hERG current change (%, negative = inhibition) at 10uM” value was -42%. With `O=C(CCC1CCN(Cc2ccccc2Cl)CC1)NC1CC1` the “hERG current change (%, negative = inhibition) at 10uM” value was -23.2%.
